We go through 99 compounds from PubChem BioAssay AID1259374 (The Scripps Research Institute Molecular Screening Center, 2018).

About 5,900 (0.91%) of roughly 650,000 compounds were called active. Many of the other results were omitted from the sample, so actives are more common in it than they were. A number with no mark means an inactive call. Cut-off read from the data, not from the text of the source: active = inhibition above about 50%; inactive = the rest.

This assay deals with Microphthalmia-associated transcription factor (Homo sapiens) (UniProt O75030). Kind of assay: MITF inhibitors, primary screen, biochemical, AlphaScreen, human (AID 1259374).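 Note: 0% = vehicle wells with protein.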 Conditions: AlphaScreen MITF homodimerization, bead proximity signal; at 2.6 µM; stronger effect = higher value.
Microphthalmia-associated transcription factor (Homo sapiens), sequence (O75030 whole entry, looked up): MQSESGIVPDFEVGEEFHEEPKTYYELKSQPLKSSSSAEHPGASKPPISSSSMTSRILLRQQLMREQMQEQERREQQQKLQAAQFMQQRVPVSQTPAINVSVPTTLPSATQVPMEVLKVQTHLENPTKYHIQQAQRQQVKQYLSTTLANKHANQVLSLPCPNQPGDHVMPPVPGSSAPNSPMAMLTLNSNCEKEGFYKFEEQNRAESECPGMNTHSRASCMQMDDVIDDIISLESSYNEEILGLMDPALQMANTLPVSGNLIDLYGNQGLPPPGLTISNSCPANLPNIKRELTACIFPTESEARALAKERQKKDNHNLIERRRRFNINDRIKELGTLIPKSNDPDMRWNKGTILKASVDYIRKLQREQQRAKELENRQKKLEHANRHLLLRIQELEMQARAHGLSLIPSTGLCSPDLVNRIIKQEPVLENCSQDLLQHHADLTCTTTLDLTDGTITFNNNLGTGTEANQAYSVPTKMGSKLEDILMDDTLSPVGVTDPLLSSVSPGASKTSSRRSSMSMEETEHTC
For the compound `CCC(CO)NCC(O)COCc1ccc(Cl)cc1` (centres undefined), the inhibition is -4.49%.

In the case of `Oc1c(C(Nc2ccccn2)c2cccnc2)ccc2cccnc12` (centres undefined), the inhibition is 58.1% (active).

Take `CCOc1ccc(-c2ccc(SCC(=O)Nc3cc(C)on3)nn2)cc1`: the inhibition was 4.05%.

On to `CCS(=O)(=O)N1CCC(N2CC(C)CC(C)C2)CC1` (centres undefined), for which the inhibition was 31.2%.

`CCN1CCN(CCOCCOc2ccccc2OCc2ccccc2)CC1`: the inhibition was 80.8% (active).

In the case of `CCc1ccc(C(=O)N2CCN3C(=O)[C@H](CO)NC(=O)[C@H]3C2)cc1`, the inhibition is -8.93%.

Consider `COCCCNC(=O)Nc1ccc(Cl)c(Cl)c1`, for which the inhibition is 9.41%.

`COc1ccc(OC)c(CN2CCC3(CCC(CNC(C)=O)O3)CC2)c1` (centres undefined): the inhibition was -3.91%.

For the compound `CCc1ccccc1OCCCN1CCOCC1`, the inhibition is 38.5%.

`Cc1ccc(/C=C2\SC(=S)N(C(C)C(=O)O)C2=O)o1` (centres undefined): the inhibition is 69.4% (active).

As for `CN1CCN(c2cc(NCCCC(=O)O)c3c4c(onc24)-c2ccccc2C3=O)CC1`, the inhibition is 10.3%.

With `CCCn1c(C)cc(-c2csc(NC(=O)Cc3ccsc3)n2)c1C`, the inhibition was 73.1% (active).

For `O=C(CC1OC(=O)c2ccccc21)OCC(=O)c1ccc(F)cc1` (centres undefined), the inhibition is 18.3%.

On to `CCSc1ccccc1C(=O)N1CCN(c2ccc(-c3ccccn3)nn2)CC1`, for which the inhibition is 121% (active).

As to `CC(CC(=O)N(CC(N)=O)C(C)C)c1ccccc1` (centres undefined), the inhibition was -5.95%.

With `O=C(CCC(=O)OCc1ccc(Cl)cc1)Nc1ccc([N+](=O)[O-])cc1`, the inhibition was 59.3% (active).

`CCC(C)Oc1cccc(OCCN2CCN(C)CC2)c1` (centres undefined): the inhibition was -22.9%.

`COc1ccc(CN2CCCCC2)c(OC)c1`: the inhibition is -6.28%.

For the compound `CCOc1cc(CN2CCC(n3nccc3NC(=O)C(C)(C)C)CC2)ccc1OC`, the inhibition is -3.52%.

As for `Oc1c(CN2CCN(c3cccc(Cl)c3)CC2)cc(Br)c2cccnc12`, the inhibition is -1.04%.

With `CN(C)c1cccc(Nc2nccc(Nc3ccccc3)n2)c1`, the inhibition was -2.6%.

Turning to `CC1CN(c2ccc(/C=C(\C#N)c3nc4ccccc4[nH]3)o2)CC(C)O1` (centres undefined), the inhibition was -14.4%.

`Cc1cc(N2CCOCC2)ccc1/C=C1\C(=O)NC(=S)N(c2ccccc2)C1=O`: the inhibition was -14.9%.

On to `COc1ccc(C(=O)Oc2ccc3c(c2)C(C)=CC(C)(C)N3C(=O)c2ccc(OC)cc2)cc1`, for which the inhibition is 8.97%.

Consider `Cc1cc(NC(=O)CCC(=O)N(CC(=O)NC2CCCC2)c2ccc(F)cc2)no1`, for which the inhibition was -6.06%.

`CN1C(=O)c2ccc(NC(=O)c3c(F)cccc3F)cc2C1=O`: the inhibition is 4.14%.

As to `COc1ccc(S(=O)(=O)NCc2ccccc2OC)cc1Br`, the inhibition is 9.71%.

On to `CCc1ccc(NC(=O)C(=O)NCCCN2CCOCC2)cc1`, for which the inhibition was 12.7%.

As to `CN(CC(=O)Nc1ccccc1F)CC(=O)Nc1ccccc1Br`, the inhibition is -2.33%.

On to `Cc1ccc(C2CC(c3ccc(Br)cc3)=NN2C(=O)CSc2nnc(CNC(=O)COc3ccccc3)n2C)cc1` (centres undefined), for which the inhibition is -9.25%.

As for `COc1cccc(/C=N/NC(=O)COc2cccc(Cl)c2)c1`, the inhibition was 1.05%.

For `Cc1ccc(-c2nc(C#N)c(NCCCn3ccnc3)o2)cc1`, the inhibition was -5.46%.

Take `COc1cc(CN2CCN(Cc3ccc(C)cc3)CC2)c([N+](=O)[O-])cc1OC`: the inhibition is 80.6% (active).

For `OC1CCCN(Cc2ccc3c(c2)OCO3)C1` (centres undefined), the inhibition is 6.89%.

For the compound `O=C(c1ccccc1F)N1CCN(c2ccc(-c3cccnc3)nn2)CC1`, the inhibition was 4.6%.

With `COc1ccc(OCCSc2nnc3nc(C)cc(C)n23)cc1`, the inhibition was 7.82%.

In the case of `COCCCN1C(=O)c2cccc3cccc(c23)C1=O`, the inhibition was 1.36%.

Turning to `Cc1cncn(CC(=O)NCCOc2ccccc2)c1=O`, the inhibition is -1.97%.

With `COc1ccc(OC)c(CN2CCN(C3CCCCCC3)CC2)c1`, the inhibition is 49.2%.

Take `O=C(C1CCN(Cc2nc3ccccc3[nH]2)CC1)N1CCN(c2ccccn2)CC1`: the inhibition is 51.4% (active).

Turning to `COc1cc(N2CCOCC2)ccc1Nc1cc(Nc2ccccc2-n2cccn2)c(C(F)(F)F)cn1`, the inhibition was 57.2% (active).

With `CN(C)CCN1C(=O)C(=O)/C(=C(\O)c2ccc(S(=O)(=O)N(C)C)cc2)C1c1ccc(C(C)(C)C)cc1` (centres undefined), the inhibition is 13.9%.

As to `CC(C)[C@@H](C(=O)OCC(=O)Nc1cccnc1Cl)N1C(=O)c2ccccc2C1=O`, the inhibition is -1.46%.

For `Cc1ccc(NC(=O)C(C)C2Sc3ccccc3NC2=O)c(C)c1` (centres undefined), the inhibition was 9.32%.

Consider `Cc1c2c(c(O)c3c(O)cccc13)C(=O)OC2[C@@H]1C(N(C)C)C(O)=C(C(N)=O)C(=O)[C@H]1O` (some centres undefined), for which the inhibition was 108% (active).

With `CN(CCc1ccccn1)Cc1cccnc1`, the inhibition was 73.8% (active).

As to `O=C(/C=C/c1ccc([N+](=O)[O-])cc1)NCCSC1CCCCC1`, the inhibition was 27.9%.

Regarding `Cc1ccc(CNC(=O)Cn2ncc3c2-c2ccccc2OC3)cc1`, the inhibition was 4.23%.

Take `CC(=O)/C=C/c1oc2ccccc2c1-c1ccc(C)o1`: the inhibition was 21.6%.

Regarding `N#Cc1ccc(/C=N/NC(=O)c2cc([N+](=O)[O-])cc([N+](=O)[O-])c2)cc1`, the inhibition was 66.5% (active).

In the case of `CCOC(=O)c1c(NC(=O)c2ccc(OC)cc2OC)sc(C(C)=O)c1C`, the inhibition was 7.53%.

In the case of `CC(=O)c1cccc(-c2ncc(C)c(N)n2)c1`, the inhibition is 0.72%.

In the case of `Cc1cc(SCC(=O)N2CCOCC2)nc2ccccc12`, the inhibition was 14.6%.

For the compound `Cc1nc2sc(C(c3ccco3)N3CCC4(CC3)OCCO4)c(O)n2n1` (centres undefined), the inhibition is 13.4%.

Take `c1ccc(CCc2nnc3n2CCN(Cc2cccnc2)CC3)cc1`: the inhibition is 4.85%.

Take `Cc1ccc(N2C(=O)NC(=O)/C(=C\c3ccc(I)o3)C2=O)cc1C`: the inhibition is 41.7%.

Regarding `O=C(O)CN1C(=O)/C(=C/c2cccc([N+](=O)[O-])c2)SC1=S`, the inhibition was 4.75%.

Turning to `COC(=O)C1=C(O)/C(=C\c2cccc(O)c2)N=C1C`, the inhibition was 58% (active).

Regarding `COc1ccc(NC2c3cccc4cccc(c34)C2NS(=O)(=O)c2ccccc2)cc1` (centres undefined), the inhibition was 23.3%.

Regarding `Cc1nccn1CC(O)COc1ccc(Br)cc1` (centres undefined), the inhibition was 4.86%.

As to `COc1ccc(S(=O)(=O)/N=C2/C=C(Nc3ccc(O)cc3)C(=O)c3ccccc32)cc1`, the inhibition is 20%.

On to `COc1ccccc1NC1=C/C(=N/S(=O)(=O)c2ccc(F)cc2)c2ccccc2C1=O`, for which the inhibition is 67.4% (active).

On to `COCCN(C(=O)CN1C(=O)c2ccccc2C1=O)C1(C(=O)Nc2ccccc2)CCCC1`, for which the inhibition is 11.4%.

Regarding `O=C1c2ccccc2C(=O)c2c1cccc2S(=O)(=O)N1CCCC1`, the inhibition was 10.2%.

Regarding `Cc1ccc(C(C)(C)C)c(OCCCNCCO)c1`, the inhibition is 18.8%.

`O=C1NC(=S)N(c2ccccc2)C(=O)/C1=C/c1ccc(N2CCCC2)o1`: the inhibition was 1.33%.

Turning to `c1ccc(C(Sc2nnc(COc3ccc(C4CCCCC4)cc3)n2-c2ccccc2)c2ccccc2)cc1`, the inhibition was 15.4%.

Regarding `COc1cccc(CCNC(=O)CC2C(=O)NCCN2Cc2cccc(C(F)(F)F)c2)c1` (centres undefined), the inhibition was 10.1%.

For the compound `O=C1OC(c2ccccc2Cl)=N/C1=C\c1ccccc1[N+](=O)[O-]`, the inhibition is -1.22%.

For the compound `O=C(NCC1CCCO1)C1CCC(Cn2c(SCc3ccc([N+](=O)[O-])cc3)nc3ccccc3c2=O)CC1` (centres undefined), the inhibition is 1.86%.

On to `CCc1ccccc1NC(=O)c1ccc(F)c(S(=O)(=O)NCc2ccc3c(c2)OCO3)c1`, for which the inhibition is 10.2%.

On to `Cc1ccc(NC(=O)CSCC(=O)Nc2ccccc2F)cc1C`, for which the inhibition was 4.24%.

With `N#Cc1ccc(NC(=O)c2ccccc2C(=O)O)cc1`, the inhibition was 4.7%.

With `c1cncc(CCNc2ccc3ncc(-c4cc5ccccc5o4)n3n2)c1`, the inhibition is 54.6% (active).

As for `COc1ccccc1CN1CC(C)OC(C)C1` (centres undefined), the inhibition was 82.9% (active).

`COc1ccc(C2C(C(C)=O)=C(C)N=c3s/c(=C\c4cc(C)n(-c5ccc(Cl)cc5)c4C)c(=O)n32)c(OC)c1` (centres undefined): the inhibition was 0.25%.

For `Cc1cccc(N2CC(O)=C(c3nc4ccccc4c(=O)[nH]3)C2=N)c1C`, the inhibition was -2.19%.

In the case of `CCN1CCN(S(=O)(=O)c2ccc(Br)c(OC)c2)CC1`, the inhibition is -5.44%.

For `CCCNC(=O)Cc1ccc(-n2c(=O)c3ccccc3n(CC(=O)NC3CCCCC3)c2=O)cc1`, the inhibition was -13.8%.

For `CC(C)NC(=O)NC(=O)COC(=O)c1ccc(Cl)c(S(N)(=O)=O)c1`, the inhibition was 0.26%.

Consider `CCNc1nc(OC)cc(OC)n1`, for which the inhibition is -5.7%.

In the case of `COc1ccc(C2=NNc3cccc4c(OC)ccc2c34)cc1OC`, the inhibition is 51.8% (active).

As for `Cc1ccc(Cl)c(OCCn2cnc3ccccc3c2=O)c1`, the inhibition is 10.1%.

As for `CCOC(=O)c1ccc2c(c1)nc(C(C)C)n2CC`, the inhibition was 29.7%.

In the case of `COc1ccc(C2=N/C(=C\c3ccco3)C(=O)O2)cc1OC`, the inhibition was 14.6%.

Turning to `COc1ccccc1C(=O)N/N=C/c1ccc(O)cc1O`, the inhibition was 23.2%.

For `CCn1c(=O)c2ccccc2n2c(SCC(=O)Nc3nccs3)nnc12`, the inhibition was 0.8%.

`O=C(CNCCC1=CCCCC1)Nc1ccc(N2CCCC2)cc1`: the inhibition was 10.5%.

For the compound `Cc1nc2ccccc2n1CCc1noc(COc2ccccc2)n1`, the inhibition was 9.51%.

As for `COC(=O)c1cccc(NS(=O)(=O)c2ccc3ccccc3c2)c1C`, the inhibition is 52.5% (active).

Take `Cc1ccc(N2C(=O)c3ccc(C(=O)NN4C(=O)c5ccccc5C4=O)cc3C2=O)cc1C`: the inhibition was 9.89%.

For the compound `CC(NC(=O)CN(C)S(=O)(=O)c1cccs1)c1ccccc1` (centres undefined), the inhibition is -11.7%.

As to `Cc1nc(NC(=O)c2cc(Br)ccc2Cl)sc1C`, the inhibition is 53.2% (active).

Take `c1ccc(Nc2cc(NCc3ccc4c(c3)OCO4)ncn2)cc1`: the inhibition is -2.56%.

In the case of `CNC(=O)c1ccccc1Nc1cc(Nc2ccc(N3CCOCC3)cc2OC)ncc1F`, the inhibition is 4.9%.

As for `CCOc1cc(/C=N/NC(=O)CC(=O)NCC(C)C)ccc1O`, the inhibition was 14.6%.

For `COc1ccc(/C=C/c2cc[n+](C)cc2)c(OC)c1`, the inhibition was -10.4%.

For `CC(C)NC(=O)Nc1ccc(CN2CCN(C)CC2)cc1`, the inhibition was -5.21%.

With `CCC(C)NCCOCCOc1cc(C)cc(C)c1C` (centres undefined), the inhibition was 70.4% (active).
